Values without a mark were called inactive. The rule behind the calls is not given here.

Consider 35 molecules from PubChem BioAssay.

A short description of one experiment: blockers of DNA damage checkpoint Chk1 activation – imaging, HeLa, hydroxyurea, phospho-Chk1 antibody, percent positive cells, primary screen (AID 1186). The following applies: hydroxyurea-induced phospho-Chk1 immunofluorescence imaging, higher = more signal.
Take `CCCCCCCCCCC(O)C1C=CC2C(=O)N(c3ccccc3)C(=O)C2N1Nc1ccccc1F` (stereo not drawn): the z-score was -0.745.

Take `C=CCOC(=O)[C@H]1[C@@H]2C(=O)O[C@@H](c3ccccc3)[C@@H](c3ccccc3)N2[C@@H](c2ccc(OCCOC(=O)[C@H]3C[C@H]4C(=O)N[C@@H](CCCCNC(C)=O)C(=O)N4[C@H]3c3cccc(OCCO)c3)cc2)[C@]12C(=O)Nc1ccc(I)cc12`: the z-score was -0.138.

For the molecule `Cc1ccc(F)cc1S(=O)(=O)N[C@@H]1CCN(Cc2cccc3[nH]ccc23)C1`, the z-score was -0.561.

For the molecule `CC(C)C(=C=CC[C@@H](O)c1cccc(OCCO)c1)C[C@@H](O)c1ccccn1`, the z-score was -0.122.

`[N-]=[N+]=NCc1ccccc1[C@H]1OC(c2ccc(OCCCO)cc2)=N[C@@]1(Cc1ccccc1)C(=O)NCCN1CCOCC1`: the z-score is -0.0389.

Take `C=CC[C@H](OC(=O)Nc1ccc(SC)cc1)c1ccc(OCCO)cc1`: the z-score is 0.108.

Consider `CN(C)C(=O)[C@@]1(Cc2ccccc2)COC(c2ccc(OCCCO)cc2)=N1`, for which the z-score is -1.01.

`NC(=O)[C@H]1[C@@H]2C(=O)O[C@@H](c3ccccc3)[C@@H](c3ccccc3)N2[C@@H](c2ccc(O)cc2)[C@]12C(=O)Nc1ccc(C#CC3=CCCCC3)cc12`: the z-score is -0.165.

A short description of another experiment: blockers of DNA damage checkpoint Chk1 activation – imaging, HeLa, hydroxyurea, phospho-Chk1 nuclear intensity, primary screen (AID 1187). Note: test concentration not given here. The settings on record: hydroxyurea-induced phospho-Chk1 immunofluorescence imaging, higher = more signal.
On to `COC(=O)[C@@]1(Cc2ccc(F)cc2)[C@H]2c3cc(C(=O)N(C)C)n(Cc4ccc(O)c(OC)c4)c3C[C@H]2CN1C(=O)c1ccccc1`, for which the z-score is -0.131.

For the molecule `CO[C@H]1O[C@H](CO)[C@@H](OC(=O)Nc2cccc(F)c2)[C@H](OC(=O)Nc2ccccc2-c2ccccc2)[C@H]1OC(=O)Nc1ccccc1-c1ccccc1`, the z-score is -1.36.

Take `C=C(CCCC)/C(=C/C[C@H](OC(C)=O)c1ccc(OCCO)cc1)c1cc(C(=O)OC)ccc1OC`: the z-score was -1.97.

On to `COCCCNC(=O)[C@@]1(Sc2ccc(C)cc2)CC(=O)N(Cc2ccccc2Cl)[C@@H]1c1ccc(CO)cc1I`, for which the z-score is 0.456.

Consider `COc1cccc(/C=C(\C#N)C(=O)Nc2c(C)n(C)n(-c3ccccc3)c2=O)c1`, for which the z-score was -0.13.

`CS(=O)(=O)CCOC(=O)C1=CC(CCCO)=CC(C2CC2)N(Cc2cccc(OC(F)(F)F)c2)C=C1C(=O)OCCS(C)(=O)=O` (stereo not drawn): the z-score was -0.36.

For `COc1ccc(C#Cc2ccc3c(c2)[C@]2(C(=O)N3)[C@H](C(=O)Nc3nc4ccccc4s3)[C@H]3C(=O)O[C@H](c4ccccc4)[C@H](c4ccccc4)N3[C@@H]2c2ccccc2OCCO)cc1`, the z-score is -0.392.

In the case of `C=C[C@@H](C)[C@@H](OC(=O)Nc1ccc(SC)cc1)c1ccc(OCCO)cc1`, the z-score is 0.387.

With `CC(=O)N1CC(C(O)C2C=CC3C(=O)NC(=O)C3N2Nc2ccc(Cl)cc2Cl)c2ccccc21` (stereo not drawn), the z-score is 0.492.

Regarding `CC(C)C[C@@H]1NC(=O)[C@H]2C[C@@H](C(=O)NCCCCCN)[C@@H](c3cccc(OCCO)c3)N2C1=O`, the z-score was 0.0992.

As for `C=C(/C(=C/C[C@@H](OC(C)=O)c1ccc(CO)o1)c1cc(C(=O)OC)ccc1OC)C(C)C`, the z-score is 0.273.

Take `O=C1OCC=C[C@H]2OC34C=CCN(c5ccc6ccccc6c5)C(=O)[C@H]3N(CCCCCO)C(=O)[C@@H]4[C@@H]12` (stereo partly drawn): the z-score is 0.0639.

On to `COC(=O)[C@@]1(Cc2ccccc2)[C@H]2c3cc(C(=O)N4CCCC4)n(CCSCCO)c3C[C@H]2CN1C(=O)c1ccccc1`, for which the z-score was 0.501.

Take `NC(=O)[C@@H]1[C@H]2C(=O)O[C@H](c3ccccc3)[C@H](c3ccccc3)N2[C@H](c2ccc(OCCO)cc2)[C@@]12C(=O)Nc1ccc(C#CCCO)cc12`: the z-score is -0.804.

Consider `[N-]=[N+]=Nc1ccccc1C[C@]1(C(=O)NCc2ccccc2)COC(c2ccc(OCCCO)cc2)=N1`, for which the z-score is -0.571.

As for `CN1C(=O)[C@@]2(Cc3ccccc3)N=C(c3ccc(OCCCO)cc3)O[C@H]2c2ccccc21`, the z-score was -0.864.

Regarding `CCOC(=O)C[C@H]1[C@H](OC(=O)c2ccccc2-c2ccccc2)[C@@H](NC(=O)c2ccc3ccccc3n2)c2cc(OCCCO)ccc2N1C(=O)c1ccccc1`, the z-score is 0.6.

Regarding `Nc1cc(Br)ccc1C(=O)O`, the z-score was 0.343.

Consider `C=C(COC)C(=O)CC[C@@H](OC(=O)c1cccnc1)c1ccccc1OCCO`, for which the z-score is 0.162.

As to `CCOC(=O)C1=C[C@@H](c2ccccc2)N(S(=O)(=O)c2ccc(C)cc2)[C@H]1c1ccccc1`, the z-score was 0.529.

Turning to `CC(C)c1ccc(NN2C(C(O)Cc3ccccc3)C=CC3C(=O)N(c4ccccc4)C(=O)C32)cc1` (stereo not drawn), the z-score is 0.37.

Turning to `C=CCC(OC(C)=O)[C@@H]1[C@@H](N(Cc2ccc(-c3cccc(C(F)(F)F)c3)o2)C(=O)Cc2ccc(OC)cc2)c2cc(OCCCO)ccc2N1C(=O)Cc1ccc2ccccc2c1` (stereo partly drawn), the z-score is 0.375.

Turning to `COCCOC(=O)N1C(=O)[C@@]2(c3cc(C#CCNC(N)=O)ccc31)[C@H](c1ccc(O)cc1)N1[C@H](c3ccccc3)[C@H](c3ccccc3)OC(=O)[C@H]1[C@@H]2C(N)=O`, the z-score is -0.0072.

Turning to `C=CC1c2cc(O)c(OC)cc2CCN1Cc1ccc([N+](=O)[O-])o1` (stereo not drawn), the z-score is 0.406.

For the molecule `CC(=O)n1cc(C(O)C2C=CC3C(=O)N(c4ccccc4)C(=O)C3N2Nc2ccc(C(C)C)cc2)c2ccccc21` (stereo not drawn), the z-score was 0.2.

Regarding `CO[C@H]1O[C@H](CO)[C@@H](OC(=O)c2ccc(Br)cc2)[C@@H]2OC(=O)[C@H](Cc3ccccc3)C/C=C/C[C@@H](Cc3ccccc3)C(=O)O[C@@H]12`, the z-score was -1.06.

As for `CN(C)CCCC[C@@H]1NC(=O)[C@@H]2C[C@H](C(=O)O)[C@H](c3cccc(OCCO)c3)N2C1=O`, the z-score is 0.313.

In the case of `CCCCCCCCCCC(O)C1C=CC2C(=O)N(c3ccccc3)C(=O)C2N1Nc1ccccc1F` (stereo not drawn), the z-score was -1.48.

Consider `C=CCOC(=O)[C@H]1[C@@H]2C(=O)O[C@@H](c3ccccc3)[C@@H](c3ccccc3)N2[C@@H](c2ccc(OCCOC(=O)[C@H]3C[C@H]4C(=O)N[C@@H](CCCCNC(C)=O)C(=O)N4[C@H]3c3cccc(OCCO)c3)cc2)[C@]12C(=O)Nc1ccc(I)cc12`, for which the z-score is 0.239.

For the molecule `Cc1ccc(F)cc1S(=O)(=O)N[C@@H]1CCN(Cc2cccc3[nH]ccc23)C1`, the z-score is -0.948.

In the case of `CC(C)C(=C=CC[C@@H](O)c1cccc(OCCO)c1)C[C@@H](O)c1ccccn1`, the z-score was 0.156.

Regarding `[N-]=[N+]=NCc1ccccc1[C@H]1OC(c2ccc(OCCCO)cc2)=N[C@@]1(Cc1ccccc1)C(=O)NCCN1CCOCC1`, the z-score was 0.306.

As for `C=CC[C@H](OC(=O)Nc1ccc(SC)cc1)c1ccc(OCCO)cc1`, the z-score is 1.03.

`CN(C)C(=O)[C@@]1(Cc2ccccc2)COC(c2ccc(OCCCO)cc2)=N1`: the z-score was -1.03.

On to `NC(=O)[C@H]1[C@@H]2C(=O)O[C@@H](c3ccccc3)[C@@H](c3ccccc3)N2[C@@H](c2ccc(O)cc2)[C@]12C(=O)Nc1ccc(C#CC3=CCCCC3)cc12`, for which the z-score is -0.348.
